Source: PubChem BioAssay (The Scripps Research Institute Molecular Screening Center)
hcDAF12 agonist = H. contortus DAF-12 activation, primary screen. HEK293 hcDAF-12 lit1-tk-luc reporter, luminescence; 0% DMSO, 100% Δ7-dafachronic acid. activation, % at 6.8 µM. 1.4% of 370,000 active;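 active = activation above the mean of all tested compounds plus 3 SD, cut at about 5.5% in these data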;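 note: 100% = response to 3 µM Δ7-dafachronic acid high control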
hgDAF12 agonist = hgDAF-12 agonism, primary luciferase screen. HEK293 GAL4-hgDAF12 UAS-luciferase reporter, agonist luminescence; normalized to butyrate control. activation, % at 6.8 µM. 1.8% of 370,000 active;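 active = activation above a cutoff set at the mean of all screened compounds plus 3 SD, cut at about 10% in these data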;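 note: 0% = DMSO wells and 100% = sodium butyrate wells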
ssDAF12 agonist = activates DAF-12 receptor from parasite S. stercoralis; HEK293 ssDAF-12/GRIP1 lit1-tk-luc reporter, luminescence; % of 3 µM dafachronic acid response; activation, % at 6.8 µM; 1% of 370,000 active;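 active = activation above the mean over all tested compounds plus 3 SD, cut at about 0.9% in these data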;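 note: 0% = DMSO-only wells and 100% = 3 µM delta7-dafachronic acid wells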
AHR act = activators of human aryl hydrocarbon receptor; AHR-responsive luciferase reporter cells, luminescence; activation, % at 5 µM; 2.5% of 320,000 active; AID 2796; in the data active = activation above about 47%;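 note: 0% = vehicle wells and 100% = reference agonist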
DAX1 inh-1 = blocks DAX1 repression of SF-1 activated StAR promoter | 1.1% of 370,000 active | HEK293T StAR-luciferase reporter, SF-1/DAX-1 repression relief | AID 652010 | inhibition, % at 6.8 µM;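 active = inhibition above the mean over all tested compounds plus 3 SD, cut at about 3.6% in these data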;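 note: 0% = DAX-1 cells with DMSO and 100% = cells lacking DAX-1 with DMSO; higher inhibition means more luminescence from relief of DAX-1 repression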
DAX1 inh-2 = inhibitors of human orphan nuclear receptor DAX1 (NR0B1); P51843; HEK293 Gal4-DAX1 luciferase reporter, luminescence; inhibition, % at 6.75 µM; 0.99% of 340,000 active; AID 504766;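 active = inhibition above the mean over all tested compounds plus 3 SD, cut at about 4.2% in these data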;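 note: 0% = DAX1-transfected cells with DMSO and 100% = empty-vector control cells with DMSO; inhibition shows as a rise in luminescence from relieved DAX1 repression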
Target sequence (P51843 207-470 limits assumed): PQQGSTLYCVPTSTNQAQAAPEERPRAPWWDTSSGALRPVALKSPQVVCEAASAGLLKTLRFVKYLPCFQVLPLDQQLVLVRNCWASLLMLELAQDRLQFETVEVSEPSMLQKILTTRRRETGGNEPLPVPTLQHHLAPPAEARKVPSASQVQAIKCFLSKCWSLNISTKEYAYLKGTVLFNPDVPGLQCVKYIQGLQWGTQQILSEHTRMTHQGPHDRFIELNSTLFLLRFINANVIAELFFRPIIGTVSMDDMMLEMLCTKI
AHR act cf = human AHR activation, confirmation. shares compounds with AHR act. activation, % at 9 µM. 87% of 2,300 active. human cells, AHR-responsive luciferase reporter, luminescence; in the data active = activation above about 49%;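 note: HepG2 hepatoma cells carrying a DRE-driven firefly luciferase reporter; 0% = vehicle wells and 100% = reference agonist wells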
PXR act counter = activates human PXR in AHR activator counter-screen. shares compounds with AHR act. cell-based PXR reporter, luciferase luminescence. activation, % at 11.6 µM. 88% of 2,300 active. AID 434939; in the data active = activation above about 11%;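 note: human hepatoma DPX-2 cells expressing full-length human PXR; 0% = DMSO and 100% = reference agonist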
The depositor's hits bear a star; . = no result given. An excerpt weighted towards active compounds, which were near 5.7% of everything screened.

SMILES	hcDAF12 agonist	hgDAF12 agonist	ssDAF12 agonist	AHR act	DAX1 inh-1	DAX1 inh-2	AHR act cf	PXR act counter
CC[C@@]1(O)C(=O)OCc2c1cc1n(c2=O)Cc2cc3c(N)cccc3nc2-1	-2	-9	-2	-6	-2	-4	.	.
Cn1c(NC(=O)/C=C/c2ccc(Cl)c(Cl)c2)cc(=O)n(C)c1=O	1	-4	-2	22	0	1	.	.
C=CCCC(=O)Nc1nc(C)c(-c2csc(Nc3cccc(OC)c3)n2)s1	3	3	-1	301*	0	-1	100*	14*
COc1ccc(C2OC(=O)CC2C(=O)NCc2ccc(Cl)cc2)cc1OC (stereo not drawn)	1	5	-1	4	2	0	.	.
COc1ccccc1/C=C/C(=O)N1CCCC1	-2	3	-1	84*	0	-1	102*	17*
CCN=C1NC(c2ccc(C(F)(F)F)cc2)C(C(=O)OC)=C(C)N1Cc1ccccc1C(F)(F)F (stereo not drawn)	0	-1	-1	.	1	.	.	.
COc1ccc(NS(=O)(=O)c2cccc(C(=O)NCC(c3ccc(OC)cc3)N3CCOCC3)c2)cc1 (stereo not drawn)	-1	-1	-1	3	-1	-1	.	.
Cc1cccc2cc(C#N)c(SCCN3CCCCC3)nc12	.	.	.	81*	.	.	101*	48*
CSc1ccccc1C(=O)Nc1ccc2c(c1)OCCO2	0	3	-1	11	1	0	.	.
O=C(COC(=O)Cn1nnc2ccccc21)Nc1ccccc1Br	0	-4	0	0	1	-3	.	.
COCCCNC(=O)c1cccn2c(=O)c3cc4ccccc4cc3nc12	1	-4	-2	92*	-1	3	147*	13*
O=C(Nc1ccc(Cl)cc1)Nc1cnccn1	-1	7	-2	-5	0	4	.	.
CC1=NN(c2ccccc2)C(=O)/C1=C/c1cccs1	3	0	-1	84*	0	-1	87*	37*
COc1cccc2c1Oc1ncccc1N(C(=O)CCC(=O)NCc1ccccc1F)C2	-2	0	-1	0	0	0	.	.
O=C(CN1C2=NCCN2c2ccccc21)C12CC3CC(CC(C3)C1)C2	1	-2	-1	82*	0	0	48*	58*
Cc1nc2ccc(NC(=O)c3oc4ccc(F)cc4c3C)cc2s1	.	.	.	86*	.	1	121*	20*
COc1ccc(/C=C2/C(=O)N(Cc3ccccc3)N=C2C)cc1	-1	-1	0	0	0	1	.	.
COC(=O)CSc1cnc2ccccc2n1	3	1	-1	7	0	0	.	.
Cc1cc(=O)n(CC(=O)NC2CC2)c2c1c(C)nn2-c1ccccc1	.	.	.	88*	.	1	84*	77*
O=C(Nc1cc(-c2nc3ncccc3o2)ccc1Cl)c1cccs1	-1	2	-1	134*	-6	0	98*	47*
COc1ccc2c(c1OC)C(=O)N(c1nccs1)C2	5	7	0	82*	1	3	148*	17*
Cc1ccc(NC(=O)c2noc3c2CCc2ccccc2-3)cc1	3	9	0	102*	1	0	133*	20*
COc1ccc(F)cc1C1=CC(=O)C[C@H](c2ccc3c(c2)OCO3)C1	-2	0	-1	86*	-2	1	73*	112*
CCNC(=O)C1(C)CCN(C(=O)c2ccccc2C(F)(F)F)C1 (stereo not drawn)	-1	2	-2	.	1	.	.	.
Cc1cn2c(N)c(/C=C3\C=Nc4ccccc43)c(=O)nc2s1	-1	0	-1	111*	0	-1	116*	20*
CCOC(=O)c1ccc(NC(=O)c2nn(CC)cc2Br)cc1	-2	2	-2	0	1	2	.	.
